Experimental findings from the supplement of paper PMC12808144 are described below.

The subject of one assay is NHEM-hTERT. The experiment in a line: cell viability relative to DMSO control (fraction of DMSO control); higher = less cytotoxic, active = 0.5 or less. The note with it: 1 µM; 120 h. In a few lines:
(§1)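 Luminescence from ATPlite 1step was read after 120 h in 384-well plates carrying 315 approved anti-cancer drugs (TargetMol), acoustically pre-spotted to give 1 µM in duplicate. Cells were seeded in 40 µl per well: 2500/well NHEM-hTERT immortalized melanocytes and 1500/well patient-derived Mel-DCC-11 and Mel-DCC-11-R, its resistant subline, which was assayed alone and with 8 µM of its selecting drug. Viability was normalised to vehicle-treated controls and averaged across duplicate wells.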
As to `CCCCc1nc2cc(/C=C/C(=O)NO)ccc2n1CCN(CC)CC` [Pracinostat], the cell viability was 0.747 (inactive).

In the case of `CC1(C)NC(=O)N(c2ccc([N+](=O)[O-])c(C(F)(F)F)c2)C1=O` [Nilutamide], the cell viability was 1.19 (inactive).

As for `NCCNc1ccc(NCCN)c2c1C(=O)c1ccncc1C2=O.O=C(O)/C=C\C(=O)O.O=C(O)/C=C\C(=O)O` [Pixantrone dimaleate], the cell viability is 0.889 (inactive).

Turning to `O=[N+]([O-])c1cncn1CCN1CCOCC1` [Nimorazole], the cell viability is 1.14 (inactive).

Regarding `CCOC(N)=O` [Urethane], the cell viability was 1.09 (inactive).

For `CCc1ccc(CCOc2ccc(CC3SC(=O)NC3=O)cc2)nc1.Cl` (stereo unspecified) [Pioglitazone hydrochloride], the cell viability is 1.09 (inactive).

In the case of `COc1cc(N2CCC(N3CCN(C)CC3)CC2)ccc1Nc1ncc(Cl)c(Nc2ccccc2P(C)(C)=O)n1` [Brigatinib], the cell viability was 0.91 (inactive).

As to `Nc1nc(=O)c2c([nH]1)NCC(CNc1ccc(C(=O)N[C@@H](CCC(=O)[O-])C(=O)[O-])cc1)N2C=O.[Ca+2]` (stereo partly specified) [Calcium folinate], the cell viability is 1.16 (inactive).

With `CC(C)(S)[C@@H](N)C(=O)O` [Artamine], the cell viability is 1.08 (inactive).

Turning to `CC(C)C[C@H](NC(=O)CNC(=O)c1cc(Cl)ccc1Cl)B(O)O` [Ixazomib], the cell viability was 0.0856 (active).

In a further assay the test system is Mel-DCC-11-R. The experiment in a line: cell viability relative to DMSO control (fraction of DMSO control); higher = less cytotoxic, active = 0.8 or less. The note with it: 1 µM; 120 h; vemurafenib co-treatment 0 µM. An outline of the steps:
as §1
For the molecule `CN(C)c1nc(N(C)C)nc(N(C)C)n1` [Altretamine], the cell viability is 0.973 (inactive).

As for `C/C=C1/NC(=O)[C@H]2CSSCC/C=C/[C@H](CC(=O)N[C@H](C(C)C)C(=O)N2)OC(=O)[C@H](C(C)C)NC1=O` [Romidepsin], the cell viability is 0.0525 (active).

`CC[C@H](Nc1ncnc2[nH]cnc12)c1nc2cccc(F)c2c(=O)n1-c1ccccc1` [Idelalisib]: the cell viability was 1.07 (inactive).

As to `CCN(CC)CCNC(=O)c1c(C)[nH]c(/C=C2\C(=O)Nc3ccc(F)cc32)c1C.C[C@@H](CC(=O)O)C(=O)O` [Sunitinib Malate], the cell viability was 1.08 (inactive).

Consider `Nc1nc(Cl)nc2c1ncn2[C@@H]1O[C@H](CO)[C@@H](O)[C@@H]1F` [Clofarabine], for which the cell viability was 0.91 (inactive).

For the molecule `Cc1coc2c1C(=O)C(=O)c1c-2ccc2c(C)cccc12` [Tanshinone I], the cell viability was 1.03 (inactive).

With `CC(=O)O.CC(C)C[C@H](NC(=O)[C@@H](COC(C)(C)C)NC(=O)[C@H](Cc1ccc(O)cc1)NC(=O)[C@H](CO)NC(=O)[C@H](Cc1c[nH]c2ccccc12)NC(=O)[C@H](Cc1cnc[nH]1)NC(=O)[C@@H]1CCC(=O)N1)C(=O)N[C@@H](CCCN=C(N)N)C(=O)N1CCC[C@H]1C(=O)NNC(N)=O` [Goserelin acetate], the cell viability is 0.927 (inactive).

With `CC(/C=C/C=C(\C)C(=O)O[C@@H]1O[C@H](CO[C@@H]2O[C@H](CO)[C@@H](O)[C@H](O)[C@H]2O)[C@@H](O)[C@H](O)[C@H]1O)=C\C=C\C=C(C)\C=C\C=C(/C)C(=O)O[C@@H]1O[C@H](CO[C@@H]2O[C@H](CO)[C@@H](O)[C@H](O)[C@H]2O)[C@@H](O)[C@H](O)[C@H]1O` [Crocin], the cell viability was 0.985 (inactive).

Take `CCN(c1cc(-c2ccc(CN3CCOCC3)cc2)cc(C(=O)NCc2c(C)cc(C)[nH]c2=O)c1C)C1CCOCC1`: the cell viability was 0.831 (inactive).

Consider `CNCc1ccc(-c2[nH]c3cc(F)cc4c3c2CCNC4=O)cc1.O=P(O)(O)O` [Rucaparib Phosphate], for which the cell viability is 0.916 (inactive).

In the case of `COc1cc(Nc2c(C#N)cnc3cc(OCCCN4CCN(C)CC4)c(OC)cc23)c(Cl)cc1Cl` [Bosutinib], the cell viability was 0.914 (inactive).

In the case of `C[C@H](Nc1ncnc2nc[nH]c12)c1cc2cccc(Cl)c2c(=O)n1-c1ccccc1` [Duvelisib], the cell viability is 1.21 (inactive).

On to `C[C@@H]1O[C@@H](O[C@H]2[C@H](Oc3cc(O)c4c(c3)O[C@H](c3ccc(O)cc3)CC4=O)O[C@H](CO)[C@@H](O)[C@@H]2O)[C@H](O)[C@H](O)[C@H]1O` [Naringin], for which the cell viability is 1.02 (inactive).

Regarding `Nc1ccccc1NC(=O)c1ccc(CNC(=O)OCc2cccnc2)cc1` [Entinostat], the cell viability is 0.989 (inactive).

For `Nc1nc(F)nc2c1ncn2[C@@H]1O[C@H](CO)[C@@H](O)[C@@H]1O` [Fludarabine], the cell viability was 1.2 (inactive).

Take `Oc1c(I)cc(Cl)c2cccnc12` [Clioquinol]: the cell viability is 0.866 (inactive).

For `CC1(C)CCC(CN2CCN(c3ccc(C(=O)NS(=O)(=O)c4ccc(NCC5CCOCC5)c([N+](=O)[O-])c4)c(Oc4cnc5[nH]ccc5c4)c3)CC2)=C(c2ccc(Cl)cc2)C1`, the cell viability was 1.04 (inactive).

Take `COc1cc2ncnc(Nc3ccc(F)c(Cl)c3)c2cc1OCCCN1CCOCC1` [Gefitinib]: the cell viability is 0.893 (inactive).

Take `CCC1(O)C(=O)OCc2c1cc1n(c2=O)Cc2cc3cc(O)ccc3nc2-1` (stereo unspecified) [Hydroxy Camptothecine]: the cell viability was 0.422 (active).

`CS(=O)(=O)OCCCCOS(C)(=O)=O` [Busulfan]: the cell viability was 0.994 (inactive).

With `COC(=O)C1=C(C)NC(C)=C(C(=O)OC)C1c1ccccc1[N+](=O)[O-]` [Nifedipine], the cell viability is 1.1 (inactive).

As for `Cc1[nH]c2ccccc2c1CCNCc1ccc(/C=C/C(=O)NO)cc1` [Panobinostat], the cell viability was 0.0716 (active).

Turning to `S=c1nc[nH]c2nc[nH]c12` [Mercaptopurine], the cell viability is 0.876 (inactive).

For `Nc1ncn([C@@H]2O[C@H](CO)[C@@H](O)[C@H]2O)c(=O)n1` [Mylosar], the cell viability is 0.927 (inactive).

For `C#Cc1cccc(Nc2ncnc3cc(OCCOC)c(OCCOC)cc23)c1` [Erlotinib], the cell viability is 1.03 (inactive).

As to `O=C(O)C1CSCN1` (stereo unspecified) [Thioproline], the cell viability was 0.893 (inactive).

`CCCCc1nc2cc(/C=C/C(=O)NO)ccc2n1CCN(CC)CC` [Pracinostat]: the cell viability was 0.699 (active).

Consider `CC1(C)NC(=O)N(c2ccc([N+](=O)[O-])c(C(F)(F)F)c2)C1=O` [Nilutamide], for which the cell viability was 1.03 (inactive).

With `NCCNc1ccc(NCCN)c2c1C(=O)c1ccncc1C2=O.O=C(O)/C=C\C(=O)O.O=C(O)/C=C\C(=O)O` [Pixantrone dimaleate], the cell viability is 1.62 (inactive).

In the case of `O=[N+]([O-])c1cncn1CCN1CCOCC1` [Nimorazole], the cell viability is 1.02 (inactive).

On to `CCOC(N)=O` [Urethane], for which the cell viability is 0.987 (inactive).

In the case of `CCc1ccc(CCOc2ccc(CC3SC(=O)NC3=O)cc2)nc1.Cl` (stereo unspecified) [Pioglitazone hydrochloride], the cell viability was 0.921 (inactive).

For the molecule `COc1cc(N2CCC(N3CCN(C)CC3)CC2)ccc1Nc1ncc(Cl)c(Nc2ccccc2P(C)(C)=O)n1` [Brigatinib], the cell viability was 1.08 (inactive).

Regarding `Nc1nc(=O)c2c([nH]1)NCC(CNc1ccc(C(=O)N[C@@H](CCC(=O)[O-])C(=O)[O-])cc1)N2C=O.[Ca+2]` (stereo partly specified) [Calcium folinate], the cell viability is 1.68 (inactive).

For the molecule `CC(C)(S)[C@@H](N)C(=O)O` [Artamine], the cell viability is 1.12 (inactive).

With `CC(C)C[C@H](NC(=O)CNC(=O)c1cc(Cl)ccc1Cl)B(O)O` [Ixazomib], the cell viability is 0.13 (active).
